In PubChem BioAssay AID1456 (Vanderbilt High Throughput Screening Facility, 2008):
Screen size: about 190,000 compounds; about 4,100 (2.2%) were called active. Only a selection was taken, and actives are over-represented in it overall. Unmarked numbers belong to inactive results.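 The calls were made as follows: active = thallium flux slope and its plate-corrected score both differing from the plate sample mean at a set confidence after two filtering rounds, in either direction; inactive = the rest.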

These compounds were tested against Solute carrier family 12 member 5 (Homo sapiens) (UniProt Q9H2X9) (assay: modulation of human KCC2 ion transport – cell-based, HEK293 KCC2, FluoZin-2 fluorescence, MLSMR, primary screen (AID 1456;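 as to B-score of Tl+ flux slope (higher = more flux/activation; lower = inhibition): slope of fluorescence scaled to starting intensity during 10 to 20 s after thallium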)). Conditions: KCC2 cells, thallium flux FluoZin-2 fluorescence; at 10 µM.
Sequence of Solute carrier family 12 member 5 (Homo sapiens) (Q9H2X9 whole entry, looked up): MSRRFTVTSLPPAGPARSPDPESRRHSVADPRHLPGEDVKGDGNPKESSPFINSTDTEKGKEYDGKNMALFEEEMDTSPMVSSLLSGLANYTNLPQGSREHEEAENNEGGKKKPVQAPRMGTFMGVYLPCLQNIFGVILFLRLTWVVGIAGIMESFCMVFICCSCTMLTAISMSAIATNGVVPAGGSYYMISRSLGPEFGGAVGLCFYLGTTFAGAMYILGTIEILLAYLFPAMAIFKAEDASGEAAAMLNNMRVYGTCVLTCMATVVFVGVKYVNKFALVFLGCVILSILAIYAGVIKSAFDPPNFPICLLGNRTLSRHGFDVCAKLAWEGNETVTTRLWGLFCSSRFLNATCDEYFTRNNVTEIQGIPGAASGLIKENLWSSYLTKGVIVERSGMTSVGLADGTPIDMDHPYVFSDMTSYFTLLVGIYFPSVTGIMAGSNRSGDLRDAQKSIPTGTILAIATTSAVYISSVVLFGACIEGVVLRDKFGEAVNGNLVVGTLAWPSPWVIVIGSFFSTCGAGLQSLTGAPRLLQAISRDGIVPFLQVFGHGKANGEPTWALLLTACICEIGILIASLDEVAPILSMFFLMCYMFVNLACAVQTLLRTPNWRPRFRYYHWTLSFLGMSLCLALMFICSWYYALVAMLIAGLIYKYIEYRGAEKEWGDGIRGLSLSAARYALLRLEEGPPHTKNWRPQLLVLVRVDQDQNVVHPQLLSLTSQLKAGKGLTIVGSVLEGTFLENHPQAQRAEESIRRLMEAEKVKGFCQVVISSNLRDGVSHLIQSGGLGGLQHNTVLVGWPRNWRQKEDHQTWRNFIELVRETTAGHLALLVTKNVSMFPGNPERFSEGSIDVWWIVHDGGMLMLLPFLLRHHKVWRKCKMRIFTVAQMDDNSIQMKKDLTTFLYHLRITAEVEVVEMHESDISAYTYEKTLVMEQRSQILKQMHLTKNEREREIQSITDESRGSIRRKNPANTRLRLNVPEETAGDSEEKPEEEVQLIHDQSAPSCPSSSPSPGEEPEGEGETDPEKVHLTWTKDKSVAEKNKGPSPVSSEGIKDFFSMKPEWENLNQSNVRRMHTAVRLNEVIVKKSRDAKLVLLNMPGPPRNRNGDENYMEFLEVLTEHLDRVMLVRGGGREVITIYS
With `CN(Cc1cccc2ncccc12)C(=O)CC1C(=O)NCCN1Cc1ccc(F)cc1` (centres undefined) the B-score of Tl+ flux slope (higher = more flux/activation; lower = inhibition) was -0.00882. `O=C(CN(c1cccc(Cl)c1)S(=O)(=O)c1ccccc1)NN=C1CCCC1` was tested, and the B-score of Tl+ flux slope (higher = more flux/activation; lower = inhibition) was 3.73 (active). With `O=C(c1ccc(=O)oc1)N1CCC(C(O)(c2ccccc2)c2ccccc2)CC1` the B-score of Tl+ flux slope (higher = more flux/activation; lower = inhibition) was -0.673. `Brc1ccc(-c2n(-c3ccccn3)c3ccccc3[n+]2-c2ccccn2)cc1` gave a B-score of Tl+ flux slope (higher = more flux/activation; lower = inhibition) of 1.55. `COc1ccc2[nH]c(C(=O)Nc3ccccc3Cl)cc2c1` gave a B-score of Tl+ flux slope (higher = more flux/activation; lower = inhibition) of 0.0923. `N/C(=N\OC(=O)Nc1ccccc1)c1ccno1` was tested, and the B-score of Tl+ flux slope (higher = more flux/activation; lower = inhibition) was 0.175. Work on `COc1ccc(S(=O)(=O)N(CC(=O)N/N=C/c2ccccc2C(=O)O)c2ccccc2OC)cc1` yielded a B-score of Tl+ flux slope (higher = more flux/activation; lower = inhibition) of 0.515. With `Cc1ccc2c(c1)c1ncn(Cc3ccc(F)cc3)c(=O)c1n2C` the B-score of Tl+ flux slope (higher = more flux/activation; lower = inhibition) was -2.08. Work on `CS(=O)(=O)c1ccc(Cl)c(NC(=O)Nc2ccccc2)c1` yielded a B-score of Tl+ flux slope (higher = more flux/activation; lower = inhibition) of -0.0556. Work on `O=C(O)c1ccccc1OCc1ccccc1Cl` yielded a B-score of Tl+ flux slope (higher = more flux/activation; lower = inhibition) of 0.00686. `CC(=O)NCc1ccc(S(=O)(=O)NC2CCN(Cc3ccccc3)CC2)cc1` showed a B-score of Tl+ flux slope (higher = more flux/activation; lower = inhibition) of -1.54. In the case of `Cc1csc(NC(=S)Nc2cccc(Cl)c2)n1`, the B-score of Tl+ flux slope (higher = more flux/activation; lower = inhibition) is reported as 63.6 (active). `O=C(Cc1c(F)cccc1Cl)Nc1ncc([N+](=O)[O-])s1` gave a B-score of Tl+ flux slope (higher = more flux/activation; lower = inhibition) of -1.12. Work on `CC(C)CNC(=O)COC(=O)/C=C/c1ccco1` yielded a B-score of Tl+ flux slope (higher = more flux/activation; lower = inhibition) of 0.238. `c1ccc2c(NC3C4CC5CC(C4)CC3C5)nc(N3CCOCC3)nc2c1` (centres undefined) gave a B-score of Tl+ flux slope (higher = more flux/activation; lower = inhibition) of -0.0419. `CCOC(=O)c1cn(CC)c2cc(F)c(F)cc2c1=O` was tested, and the B-score of Tl+ flux slope (higher = more flux/activation; lower = inhibition) was -0.139. `CC(C)CCNC(=O)C1CCC(CNc2c(N3CCC(C)CC3)c(=O)c2=O)CC1` (centres undefined) gave a B-score of Tl+ flux slope (higher = more flux/activation; lower = inhibition) of 0.284. For `CCOC(=O)C1=C(NC(=S)NC(=O)c2ccccc2)c2ccccc2CC1(C)C`, the B-score of Tl+ flux slope (higher = more flux/activation; lower = inhibition) was 3.94 (active). Work on `O=C(/C=C/c1c(Cl)cccc1Cl)NCc1ccccc1` yielded a B-score of Tl+ flux slope (higher = more flux/activation; lower = inhibition) of 0.452. With `O=C(Nc1ccc(C(=O)O)cc1)/C(=C/c1ccc([N+](=O)[O-])cc1)NC(=O)c1ccccc1` the B-score of Tl+ flux slope (higher = more flux/activation; lower = inhibition) was -0.11. For `COC(=O)c1cccnc1NC(=S)NC(C)C`, the B-score of Tl+ flux slope (higher = more flux/activation; lower = inhibition) was 37.7 (active). For `Cc1ccc(C2CC(c3cccc(C)c3)n3nc(N)nc3N2)cc1` (centres undefined), the B-score of Tl+ flux slope (higher = more flux/activation; lower = inhibition) was 1.35. Work on `O=C(Nc1nnc(Cc2ccc(Cl)cc2)s1)c1ccncc1` yielded a B-score of Tl+ flux slope (higher = more flux/activation; lower = inhibition) of -2.1. `Cc1cccc(NC(=S)NC(=O)c2ccc(Br)o2)c1` was tested, and the B-score of Tl+ flux slope (higher = more flux/activation; lower = inhibition) was 143 (active). `Cn1c(=O)cc(OCC(=O)N2CCN(c3ccccc3F)CC2)c2ccccc21` showed a B-score of Tl+ flux slope (higher = more flux/activation; lower = inhibition) of -0.0376. `Cc1ccc(N=Nc2c(C)[nH]n(-c3ccccc3)c2=O)cc1` was tested, and the B-score of Tl+ flux slope (higher = more flux/activation; lower = inhibition) was 3.14. `Cc1ccc(S(=O)(=O)N(CC(=O)N2CCc3ccccc3C2)c2cccc(Cl)c2)cc1` showed a B-score of Tl+ flux slope (higher = more flux/activation; lower = inhibition) of -1.52. `O=C(O)c1cccnc1Sc1ncnc2sc3c(c12)CCC3` was tested, and the B-score of Tl+ flux slope (higher = more flux/activation; lower = inhibition) was 2.47. For `COc1ccc2[nH]c3ccc(OC)cc3c2c1`, the B-score of Tl+ flux slope (higher = more flux/activation; lower = inhibition) was 0.0914. With `O=C(NC(CC(=O)N1CCN(c2ccccc2)CC1)c1ccccc1)c1ccccc1Cl` (centres undefined) the B-score of Tl+ flux slope (higher = more flux/activation; lower = inhibition) was -2.77 (active). `Cc1cccc(C2C3=C(CCCC3=O)N=C3c4ccccc4C(=O)C32)c1` (centres undefined) was tested, and the B-score of Tl+ flux slope (higher = more flux/activation; lower = inhibition) was 1.41. In the case of `O=[N+]([O-])c1ccccc1/C=N/n1c(COc2ccccc2)n[nH]c1=S`, the B-score of Tl+ flux slope (higher = more flux/activation; lower = inhibition) is reported as 24.3 (active). Compound `Cc1coc2cc3oc(=O)c(CCC(=O)O)c(C)c3cc12` has a B-score of Tl+ flux slope (higher = more flux/activation; lower = inhibition) of -0.564. For `Cc1ccc(C)c(NC(=O)CCC(=O)NNC(=O)c2cccs2)c1`, the B-score of Tl+ flux slope (higher = more flux/activation; lower = inhibition) was -1.3. `CCc1nnc(NC(=O)CSc2nc3c(c(=O)n2-c2ccccc2OC)SCC3)s1` gave a B-score of Tl+ flux slope (higher = more flux/activation; lower = inhibition) of -2.34. `Cc1nc2cc(NC(=O)Nc3cccc(F)c3)ccc2n1C` gave a B-score of Tl+ flux slope (higher = more flux/activation; lower = inhibition) of 0.703. In the case of `O=C(Nc1ccccc1)N1CCN(Cc2ccccc2)CC1`, the B-score of Tl+ flux slope (higher = more flux/activation; lower = inhibition) is reported as -0.481. Work on `CNC(=O)c1cc2c(ccc3ccccc32)oc1=N` yielded a B-score of Tl+ flux slope (higher = more flux/activation; lower = inhibition) of -0.785. With `O=C(CSc1nnc(-c2cccs2)n1Cc1ccco1)c1ccc2c(c1)OCO2` the B-score of Tl+ flux slope (higher = more flux/activation; lower = inhibition) was -2.4. For `CCOC(=O)CC1C(=O)NCCN1c1nc2c(C)cccn2c(=O)c1/C=C1\SC(=S)N(C(C)CC)C1=O` (centres undefined), the B-score of Tl+ flux slope (higher = more flux/activation; lower = inhibition) was “inactive”. In the case of `Cc1[nH]n(-c2ccccc2)c(=O)c1N=Nc1ccccc1C(=O)N1CCCCC1`, the B-score of Tl+ flux slope (higher = more flux/activation; lower = inhibition) is reported as 5.68 (active). `Cc1ccc(C)c(NC(=O)C(OC(=O)c2ccc(C)s2)c2ccccc2)c1` (centres undefined) was tested, and the B-score of Tl+ flux slope (higher = more flux/activation; lower = inhibition) was 0.676. `O=C1Cc2ccccc2Sc2ccc(Cl)cc21` was tested, and the B-score of Tl+ flux slope (higher = more flux/activation; lower = inhibition) was 0.587. `O=c1c2ccccc2cnn1Cc1n[nH]c(=S)n1-c1ccccc1F` gave a B-score of Tl+ flux slope (higher = more flux/activation; lower = inhibition) of 0.755.
